The text below walks through data of PubChem BioAssay (NCATS).

Experiment [1] in a line: qHTS assay for small molecule antagonists of peroxisome proliferator-activated receptor delta signaling (AID 588535; active = well fitted inhibition curve with a large enough effect in the signal ratio, with a control signal flat, not every such curve was filed as active; the % refers to the signal ratio;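 for max response: cells co-treated with a PPAR-delta agonist as stimulator during compound exposure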). The note with it: HEK293T PPARd-UAS-bla, beta-lactamase FRET ratio, 18 h; 460 nm channel. The procedure, abridged: (§1)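 Antagonist-mode qHTS using GeneBLAzer PPAR-delta-UAS-bla HEK293T cells; compound exposure 18 hrs at 37 C over a titration. Ratiometric CCF4 fluorescence at 460/530 nm; concentration-response points fitted to the Hill equation.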
For orientation: Quantitative high-throughput screening tests each substance at several concentrations.

In experiment [2] the target is Peroxisome proliferator-activated receptor delta (Homo sapiens) (UniProt Q03181). The experiment is described as above. In outline:
as §1

The target in experiment [3] is Peroxisome proliferator-activated receptor gamma (Homo sapiens) (UniProt P37231). The experiment is described as follows: qHTS assay for small molecule agonists of peroxisome proliferator-activated receptor gamma signaling (AID 588536; active = well fitted curve in the direction sought with a large enough effect in the signal ratio, with a control signal flat, not every such curve was filed as active; the % refers to the signal ratio;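 note: 0% = DMSO basal wells and 100% = rosiglitazone at 2 µM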). In outline: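 This is an agonist-mode beta-lactamase reporter assay in HEK293 PPAR-gamma-UAS-bla cells with 1% charcoal/dextran FBS. Compound titrations ran 16 h at 37 C before CCF4 detection. EC50 and efficacy are Hill fits scaled to 2 uM rosiglitazone (100%) and DMSO basal.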

Experiment [4] addresses Vitamin D3 receptor (Homo sapiens) (UniProt P11473). The experiment is described as follows: qHTS assay for small molecule agonists of vitamin D receptor signaling (AID 588543; calls by dose curve;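 note: 0% = DMSO basal and 100% = reference agonist control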). The procedure, abridged:
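GeneBLAzer VDR-UAS-bla HEK293T cells in 2% charcoal-stripped FBS medium were dosed with compound titrations for 16 h at 37 °C; CCF4 β-lactamase readout (405 nm ex, 460/530 nm em). EC50 and efficacy from Hill fits, normalized to 50 nM calcitriol (100%) and DMSO (0%).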

Experiment [5] deals with Thyroid hormone receptor beta (Homo sapiens) (UniProt P10828). Nature of the experiment: qHTS assay for small molecule agonists of thyroid hormone receptor beta signaling (AID 588545; calls by dose curve;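 note: 0% = DMSO only and 100% = 10 nM T3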). The procedure, abridged:
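Stimulation of a TR-driven beta-lactamase reporter was quantified in GripTite HEK 293 cells. Compound series ran for 18 hrs; curves were normalized to T3 and DMSO controls and fitted to yield EC50.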

The nature of experiment [6]: qHTS assay for small molecule antagonists of retinoid X receptor alpha signaling (AID 588546; active = well fitted inhibition curve with a large enough effect in the signal ratio, with a control signal flat, not every such curve was filed as active; the % refers to the signal ratio;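 note: cells stimulated with 9-cis-retinoic acid as agonist; % is set by controls: 0 for no effect and ±100 for the full control effect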). The settings on record: HEK293T RXRa-UAS-bla, beta-lactamase ratio, antagonist mode; measured here: W530 green channel, cytotoxicity proxy. The procedure, abridged: (§2)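 Beta-lactamase reporter inhibition, read as CCF4 fluorescence ratio (ex 405, em 460/530 nm) after 2 h at RT. HEK293T UAS-bla cells, 2500/well, were stimulated with 9-cis-RA at 500 or 100 nM final alongside test compound for 18 h at 37 C.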

The target of experiment [7] is Retinoic acid receptor RXR-alpha (Homo sapiens) (UniProt P19793). Described as above. The note with it: HEK293T RXRa-UAS-bla, beta-lactamase ratio, antagonist mode. The procedure, abridged: as §2
Experiment [8] is described as follows: qHTS assay for small molecule activators of the nuclear factor-kappa B (NF-kB) signaling pathway (AID 651749; active = well fitted activation curve with a large enough effect in the signal ratio; the % refers to the signal ratio; note: series mostly up to about 77 µM; % of control where 0% means no effect). The settings on record: NF-kB-bla ME-180 cells, beta-lactamase FRET ratio, 16 h; activation: stronger effect = higher value. The procedure, abridged:
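FRET-based beta-lactamase detection in ME-180 cells reports NF-kB response-element-driven transcription following overnight (16 hr) compound treatment.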

Experiment [9] in a line: qHTS assay for environmental chemicals that activate the Aryl hydrocarbon Receptor (AhR) signaling pathway (AID 651777). Note: % of control where 0% means no effect; nearly all actives have a fitted effect of over 15% in size. The settings on record: 1A2-DRE human hepatoma cells, luciferase, 24 h; activation: stronger effect = higher value. The procedure, abridged: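 AhR activation is scored as a rise in luciferase from a stable DRE–CYP1A2 promoter construct in human hepatoma cells. Treatment lasts 24 hr at 37 C; detection uses One-Glo after 30 min at room temperature.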

The target in experiment [10] is Peroxisome proliferator-activated receptor alpha (Homo sapiens) (UniProt Q07869). The experiment is described as follows: qHTS assay for small molecule agonists of the peroxisome proliferator-activated receptor alpha (PPARalpha) signaling pathway (AID 651778). Note: % of control where 0% means no effect. The note with it: PathHunter PPARalpha complementation, chemiluminescence, 6 h; max response: stronger effect = higher value. In outline:
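Chemiluminescence from complemented enzyme reported PPARalpha activation in cells after 6 hr of compound treatment at 37 C. The detection reagent was incubated for 60 min at room temperature, and compounds were scored as agonists.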

Experiment [11] is described as follows: qHTS assay for small molecule agonists of the antioxidant response element (ARE) signaling pathway measured by Nrf2-dependant transcriptional activity (AID 720636; active = well fitted curve in the direction sought with a large enough effect in the repeat runs; an effect the other way counts as inactive or inconclusive;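 note: HepG2 cells with an ARE-driven luciferase reporter; % of control where 0% means no effect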). In outline: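 First, ARE-luc HepG2 cells attached for 6 hr at 37 C in 1% dialyzed FBS medium. Next, compound or DMSO was added and incubated 16 hr. Finally, ONE-Glo reagent was added and luminescence measured after 30 min.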

Experiment [12] is described as follows: qHTS assay for cell viability of HEK293 cells (AID 743288). Note: % is set by controls: 0 for no effect and ±100 for the full control effect; nearly all actives have a fitted effect of over 50% in size. The settings on record: ATP luminescence (CellTiter-Glo), 18 h; max response: stronger effect = lower value. In outline:
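After 18 h compound exposure at 37 C, parental HEK293 cells (2,000/well) are lysed with CellTiter-Glo and luminescence is read following 30 min at room temperature.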

Experiment [13] can be described thus: qHTS assay for cell viability of the p53RE-bla HCT-116 cell line (AID 743292). Note: % is set by controls: 0 for no effect and ±100 for the full control effect; nearly all actives have a fitted effect of over 55% in size. In outline:
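Quantitative high-throughput format: compounds in DMSO were pinned onto p53RE-bla HCT-116 cells (4,000/well) and incubated 16 h at 37 C. Total intracellular ATP, read by CellTiter-Glo luminescence, reflects viable cell number.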

Experiment [14] addresses Nuclear receptor subfamily 1 group I member 2 (Rattus norvegicus) (UniProt Q9R1A7). Nature of the experiment: qHTS assay for small molecule activators of the rat pregnane X receptor (rPXR) signaling pathway (AID 651751; call rule not given here; note: 0% is about no effect). The settings on record: rPXR reporter cells, luciferase (One-Glo), 24 h.
The nature of experiment [15]: qHTS assay for small molecule activators of the human pregnane X receptor (PXR) signaling pathway (AID 720659; call rule not given here; note: 0% is about no effect).
The nature of experiment [16]: qHTS assay for small molecule activators of the p53 signaling pathway (AID 651743; active = well fitted activation curve with a large enough effect in the signal ratio, not every such curve was filed as active; the % refers to the signal ratio; note: series mostly up to about 92 µM; % of control where 0% means no effect). The settings on record: HCT-116 p53RE-bla, beta-lactamase FRET ratio, 16 h; activation: stronger effect = higher value. The procedure, abridged:
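A beta-lactamase reporter under p53 response element control, stably carried by HCT-116 cells, reported pathway activation. Test compounds were applied for 16 hours at 37 C, and fluorescence was measured 2 hours after adding the B/G FRET substrate.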

The nature of experiment [17]: qHTS assay for small molecule agonists of the antioxidant response element (ARE) signaling pathway measured by Nrf2-dependant transcriptional activity - cell viability counter screen (AID 720653; active = well fitted curve in the direction sought with a large enough effect in the repeat runs; an effect the other way counts as inactive or inconclusive; note: % is set by controls: 0 for no effect and ±100 for the full control effect). The settings on record: ARE-bla HepG2 viability, CellTiter-Glo ATP luminescence, 16 h; max response: stronger effect = lower value. In outline: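 Cytotoxicity counter screen: intracellular ATP quantified by CellTiter-Glo luminescence in the same ARE-bla HepG2 plates, after 16 h compound exposure and a 2 h beta-lactamase substrate step.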

A short description of experiment [18]: qHTS assay for small molecule agonists of retinoid X receptor alpha signaling (AID 588544; calls by dose curve;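 for activation: 0% = DMSO basal wells and 100% = reference agonist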). The note with it: HEK293T RXRa-UAS-bla, beta-lactamase reporter, 18 h; 530 nm emission.
Experiment [19] addresses Retinoic acid receptor RXR-alpha (Homo sapiens) (UniProt P19793). Described as above.
Experiment [20] addresses Vitamin D3 receptor (Homo sapiens) (UniProt P11473). The experiment is described as follows: qHTS assay for small molecule antagonists of vitamin D receptor signaling (AID 588541; calls by dose curve;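 note: receptor activated by calcitriol during compound treatment; series mostly up to about 77 µM; % is set by controls: 0 for no effect and ±100 for the full control effect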). In outline:
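Antagonist-mode beta-lactamase reporter assay: HEK293T VDR-UAS-bla cells were exposed to titrated compound alongside 1-alpha,25-dihydroxyvitamin D3 at 3 nM final for 16 h. Values were normalized to the 50 nM agonist control and DMSO basal, with IC50 and efficacy from Hill equation fits.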

Records with an inconclusive call do not appear. Active and inactive are the calls of the source. Unless noted, calls come from the whole dose curve; as a rule, active = well fitted curve in the direction sought with a large enough effect; inconclusive = small, poorly fitted or top-dose-only effect, or another doubt; inactive = no such curve, though single readings can be large; an effect the other way counts as inactive or inconclusive.

Sequence of Peroxisome proliferator-activated receptor delta (Homo sapiens) (Q03181 whole entry, looked up): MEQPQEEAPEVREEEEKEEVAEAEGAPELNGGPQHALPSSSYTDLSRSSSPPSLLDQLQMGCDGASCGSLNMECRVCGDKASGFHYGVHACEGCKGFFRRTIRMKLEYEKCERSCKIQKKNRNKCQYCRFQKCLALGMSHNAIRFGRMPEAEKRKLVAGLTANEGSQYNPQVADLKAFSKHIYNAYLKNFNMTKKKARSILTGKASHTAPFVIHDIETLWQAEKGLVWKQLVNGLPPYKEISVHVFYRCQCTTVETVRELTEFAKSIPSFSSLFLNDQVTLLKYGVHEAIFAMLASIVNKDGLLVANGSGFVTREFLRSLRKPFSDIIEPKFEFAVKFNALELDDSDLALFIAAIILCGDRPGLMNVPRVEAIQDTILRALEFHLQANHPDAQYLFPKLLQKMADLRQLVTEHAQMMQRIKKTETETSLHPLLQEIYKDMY
Sequence of Peroxisome proliferator-activated receptor gamma (Homo sapiens) (P37231 whole entry, looked up): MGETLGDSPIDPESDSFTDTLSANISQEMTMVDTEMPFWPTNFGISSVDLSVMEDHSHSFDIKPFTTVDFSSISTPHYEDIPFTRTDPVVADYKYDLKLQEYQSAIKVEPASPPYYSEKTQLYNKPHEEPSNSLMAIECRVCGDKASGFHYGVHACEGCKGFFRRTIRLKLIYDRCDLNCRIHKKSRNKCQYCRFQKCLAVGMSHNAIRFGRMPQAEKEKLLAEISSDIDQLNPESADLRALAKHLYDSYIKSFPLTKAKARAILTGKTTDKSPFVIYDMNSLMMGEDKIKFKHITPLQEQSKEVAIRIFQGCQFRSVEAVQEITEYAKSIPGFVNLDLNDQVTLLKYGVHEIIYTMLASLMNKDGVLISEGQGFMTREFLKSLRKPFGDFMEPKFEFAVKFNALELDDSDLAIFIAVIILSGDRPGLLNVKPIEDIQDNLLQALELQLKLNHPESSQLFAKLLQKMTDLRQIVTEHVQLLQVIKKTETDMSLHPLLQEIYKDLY
Sequence of Nuclear receptor subfamily 1 group I member 2 (Rattus norvegicus) (Q9R1A7 whole entry, looked up): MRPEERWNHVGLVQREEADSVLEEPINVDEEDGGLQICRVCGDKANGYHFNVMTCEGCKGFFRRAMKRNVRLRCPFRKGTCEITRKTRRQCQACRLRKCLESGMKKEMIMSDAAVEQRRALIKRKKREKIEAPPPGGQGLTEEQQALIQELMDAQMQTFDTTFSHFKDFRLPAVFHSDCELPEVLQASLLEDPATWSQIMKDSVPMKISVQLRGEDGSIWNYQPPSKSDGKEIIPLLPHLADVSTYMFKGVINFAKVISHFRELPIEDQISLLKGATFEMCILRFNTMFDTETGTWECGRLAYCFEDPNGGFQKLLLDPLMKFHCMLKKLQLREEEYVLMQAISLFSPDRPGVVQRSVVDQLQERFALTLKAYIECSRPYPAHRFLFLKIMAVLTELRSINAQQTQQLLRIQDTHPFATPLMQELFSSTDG
Sequence of Retinoic acid receptor RXR-alpha (Homo sapiens) (P19793 whole entry, looked up): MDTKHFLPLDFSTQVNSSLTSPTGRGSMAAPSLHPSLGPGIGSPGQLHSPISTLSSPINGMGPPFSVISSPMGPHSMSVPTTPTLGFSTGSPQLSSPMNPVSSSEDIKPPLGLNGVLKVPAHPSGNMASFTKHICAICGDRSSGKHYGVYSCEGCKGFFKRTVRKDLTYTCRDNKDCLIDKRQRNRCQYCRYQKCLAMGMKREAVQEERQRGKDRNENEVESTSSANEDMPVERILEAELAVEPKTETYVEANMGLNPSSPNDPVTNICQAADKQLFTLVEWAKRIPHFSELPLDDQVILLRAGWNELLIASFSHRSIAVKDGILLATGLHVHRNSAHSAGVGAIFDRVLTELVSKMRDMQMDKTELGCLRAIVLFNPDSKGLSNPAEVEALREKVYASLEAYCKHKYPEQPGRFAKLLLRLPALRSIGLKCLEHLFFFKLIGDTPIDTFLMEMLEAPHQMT
Sequence of Vitamin D3 receptor (Homo sapiens) (P11473 whole entry, looked up): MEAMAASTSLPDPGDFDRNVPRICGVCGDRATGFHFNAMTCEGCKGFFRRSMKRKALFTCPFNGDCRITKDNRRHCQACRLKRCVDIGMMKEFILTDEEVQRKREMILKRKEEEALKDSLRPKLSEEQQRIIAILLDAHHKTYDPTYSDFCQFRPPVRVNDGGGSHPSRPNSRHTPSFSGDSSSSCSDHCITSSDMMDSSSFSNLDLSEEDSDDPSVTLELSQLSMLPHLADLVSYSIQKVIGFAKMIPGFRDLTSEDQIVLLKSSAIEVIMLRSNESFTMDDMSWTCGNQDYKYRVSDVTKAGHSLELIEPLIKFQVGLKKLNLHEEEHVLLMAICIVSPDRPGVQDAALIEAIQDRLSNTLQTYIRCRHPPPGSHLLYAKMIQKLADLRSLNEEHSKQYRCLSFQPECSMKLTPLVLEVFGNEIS
Sequence of Peroxisome proliferator-activated receptor alpha (Homo sapiens) (Q07869 whole entry, looked up): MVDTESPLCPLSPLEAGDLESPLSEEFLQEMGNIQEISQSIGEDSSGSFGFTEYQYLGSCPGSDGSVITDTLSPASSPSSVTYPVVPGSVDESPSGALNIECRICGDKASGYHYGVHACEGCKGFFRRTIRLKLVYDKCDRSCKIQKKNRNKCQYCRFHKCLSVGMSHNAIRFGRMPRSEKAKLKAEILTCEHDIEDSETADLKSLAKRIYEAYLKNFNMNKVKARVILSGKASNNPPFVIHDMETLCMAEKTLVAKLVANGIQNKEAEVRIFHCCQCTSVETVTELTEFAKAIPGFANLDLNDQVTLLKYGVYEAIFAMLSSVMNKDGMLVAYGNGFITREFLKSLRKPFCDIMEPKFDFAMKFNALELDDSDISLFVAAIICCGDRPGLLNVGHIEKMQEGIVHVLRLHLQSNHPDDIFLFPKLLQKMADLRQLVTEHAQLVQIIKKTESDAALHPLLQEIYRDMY
Sequence of Thyroid hormone receptor beta (Homo sapiens) (P10828 whole entry, looked up): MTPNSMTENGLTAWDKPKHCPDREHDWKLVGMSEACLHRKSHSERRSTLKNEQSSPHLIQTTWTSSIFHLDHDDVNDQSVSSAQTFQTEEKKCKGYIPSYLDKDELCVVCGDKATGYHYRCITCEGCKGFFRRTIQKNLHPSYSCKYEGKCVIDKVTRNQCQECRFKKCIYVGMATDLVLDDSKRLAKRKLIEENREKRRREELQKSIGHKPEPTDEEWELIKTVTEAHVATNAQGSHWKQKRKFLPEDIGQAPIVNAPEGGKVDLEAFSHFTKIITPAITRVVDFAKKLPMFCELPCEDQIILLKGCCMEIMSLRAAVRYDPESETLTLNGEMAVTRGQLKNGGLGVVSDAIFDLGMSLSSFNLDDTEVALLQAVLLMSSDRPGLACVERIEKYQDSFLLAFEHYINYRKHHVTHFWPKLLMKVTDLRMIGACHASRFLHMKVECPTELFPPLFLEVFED

Consider `CCCCCCc1ccc(N)cc1`, for which the max response in experiment [1] was 65.6%; in experiment [6] it was -5.49%; in experiment [7] it was -10.1% (inactive); in experiment [10] it was 0.597% (inactive); in experiment [12] it was -16% (inactive); in experiment [14] it was -2.28% (inactive). Besides, the Potency entry in experiment [2], in [5], in [11] and in experiment [13] was “inactive” in each case. Besides, the compound was classed as inactive in experiment [3], in experiment [4] and in experiment [15]. Moreover, the activation is 0.791% (inactive) in experiment [8] and 2.42% (inactive) in experiment [9].
For the compound `CCN(Cc1cccc(S(=O)(=O)O)c1)c1ccc(C(=C2C=CC(=[N+](CC)Cc3cccc(S(=O)(=O)[O-])c3)C=C2)c2ccccc2)cc1`, the Potency entry in [5] and in experiment [13] was “inactive” each time. Moreover, the max response in [6] is 16.5%; in experiment [7] it was 8.46% (inactive); in experiment [10], -3.93% (inactive); in experiment [17] it was -9.88% (inactive); in [12], -13.6% (inactive); in [14], -0.0295% (inactive). The activation in experiment [16] is -2.82% (inactive); in experiment [8], -0.828% (inactive); in experiment [9], -1.94% (inactive). Also, the result in [15] was inactive.
`CCCCC/C=C\C/C=C\CCCCCCCC(=O)OC`: the max response in experiment [1] is 10.1%; in experiment [18] it was -7.14%; in experiment [6], 7.06%; in experiment [7], -5.56% (inactive); in experiment [10], -0.289% (inactive); in [17], -4.45% (inactive). For the same compound, the results for the max response in [12] and in experiment [14] were -12.5% (inactive) and -0.654% (inactive), respectively. Moreover, the Potency entry in experiment [2], in experiment [19], in [5], in experiment [11] and in experiment [13] was “inactive” each time. Also, the call in [3] and in experiment [15] was inactive. Further, the activation in experiment [8] was -0.453% (inactive).
For `CCCCC(CC)COP(=O)(O)OCC(CC)CCCC` (stereo not drawn), the max response is -17.6% in experiment [1]; -7.8% in [6]; 10.3% (inactive) in experiment [10]; -10.7% (inactive) in [17]; 0.935% (inactive) in experiment [14]. In addition, the Potency entry in [2], in experiment [20], in experiment [5], in experiment [11] and in [13] was “inactive” in each case.
Regarding `CCc1c(C(=O)O)c(=O)cnn1-c1ccc(Cl)cc1`, the max response is 48.3% in [1]; -1.3% in [6]; 7.37% (inactive) in experiment [7]; 3.7% (inactive) in experiment [10]; -3.97% (inactive) in experiment [17]; -15.5% (inactive) in experiment [12]. Moreover, the max response in experiment [14] is -1.29% (inactive). Further, the Potency result in [2], in [20], in experiment [5] and in [13] was “inactive” in each case. Besides, the outcome in [3], in experiment [4] and in [15] was inactive. For the same compound, the activation in experiment [16] was 1.9% (inactive); in experiment [8], -0.428% (inactive); in [9], 0.0279% (inactive).
As to `CO[Si](OC)(OC)c1ccccc1`, the max response in experiment [1] is 44.5%; in experiment [18], -13.7%; in experiment [6], -3.5%; in experiment [7] it was -6.99% (inactive); in experiment [10], -1.36% (inactive); in experiment [17], -0.0462% (inactive). Also, the max response in experiment [14] was -6.78% (inactive). Also, the Potency result in experiment [2], in experiment [19], in experiment [5] and in [11] was “inactive” throughout. The outcome in experiment [4] and in [15] was inactive. In addition, the activation is -3.17% (inactive) in experiment [16], 0.204% (inactive) in experiment [8] and 1.89% (inactive) in [9].
For `C=C[Si](C)(C)O[Si](C)(C)C=C`, the outcome in experiment [3], in experiment [4] and in [15] was inactive. The Potency entry in experiment [20], in experiment [19], in experiment [5] and in experiment [11] was “inactive” each time. The max response in experiment [18] was 11.5%; in experiment [6] it was -11.2%; in experiment [7], -0.957% (inactive); in experiment [10], -1.71% (inactive); in [17], -2.71% (inactive); in experiment [12], -5.1% (inactive). The max response in experiment [14] was 0.719% (inactive). Further, the activation is -3.83% (inactive) in [16], -0.794% (inactive) in [8] and -1.78% (inactive) in [9].
